AMA1 RON2 block – disrupts binding of P. falciparum AMA1 to RON2. AlphaScreen AMA1-biotinylated RON2 peptide binding. Potency, µM (doses to about 58.2 µM), inactives show at the highest dose activity change, negative = inhibition, most hits filed as inhibitors. 360,000 compounds, 0.2% hits. AID 720542;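 also: 0% = vehicle wells and -100% = peptide control; nearly all actives have a fitted effect of over 45% in size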
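AMA1 (3D7) with his tag at 25 nM final met compounds first, then biotinylated RON2 peptide at 25 nM; detection used donor plus acceptor beads, 10 µg/mL apiece, read by AlphaScreen after 30 min at room temperature.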
NS1 inh – influenza NS1 inhibition; Potency, µM (top dose mostly 46.1 µM), without a hit: at the top dose activity, positive = more growth; 270,000 compounds, 0.4% hits; calls by dose curve; also: actives are rising curves; nearly all actives have a fitted effect of over 50% in size
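Compounds were scored for reversing the slow growth caused by influenza A NS1 in S. cerevisiae, measured by optical density at 600 nm. Assay medium contained 2% galactose at pH 6.0; NS1-free yeast of the same strain were the positive control.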
Sm TGR inh – blocks Schistosoma mansoni thioredoxin glutathione reductase; Q962Y6; purified TGR, DTNB reduction, TNB absorbance 405 nm; Potency, µM (top dose mostly 114 µM), without a hit: at the highest dose activity change, negative = inhibition, most hits filed as inhibitors; 360,000 compounds, 3% hits; AID 485364; also: % is scaled to controls: 0 for no effect and ±100 for the full control effect; nearly all actives have a fitted effect of over 60% in size
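Kinetic colorimetric format: TGR-catalysed, NADPH-driven DTNB reduction monitored via TNB absorbance. Enzyme dispensed at 20 nM; compound exposure 15 min at room temperature before reaction start.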
Pf growth 48h – inhibits P. falciparum growth in the first generation, 48 h; AID 504832; P. falciparum luciferase growth in erythrocytes, 48 h; 310,000 compounds, 5.9% hits; Potency, µM (doses to about 28.7 µM), without a hit: at the highest dose activity change, negative = inhibition, actives largely listed as inhibitors; also: % is scaled to controls: 0 for no effect and ±100 for the full control effect
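First compound was added to culture medium, then infected red cells at 0.1% parasitemia and 2% hematocrit (final). After incubation at 37 C under 5% CO2, luciferase detection reagent was dispensed and light output recorded.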
Pf growth 96h – inhibits malaria parasite growth, 96 h; P. falciparum luciferase reporter growth, 96 h; Potency, µM (titrated, usually from 28.7 µM), for the others: top-dose activity change, negative = inhibition, most hits filed as inhibitors; 320,000 compounds, 6.9% hits; AID 504834; also: % is scaled to controls: 0 for no effect and ±100 for the full control effect
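Erythrocytes infected with luciferase-expressing P. falciparum were dispensed at 2% hematocrit and 0.05% parasitemia (final), then incubated with compounds 96 hours at 37 C in 5% CO2. Luminescence after detection reagent addition reported growth.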
Numbers without * were called inactive; ? = inconclusive; · = not tested or not shown; [ ] = remark or other dose. Most compounds without a hit are left out; they make up all but 11% or so of the library. Unless noted, calls follow the shape of the dose curve; as a rule, active = well fitted curve in the direction sought with a large enough effect; inconclusive = small, poorly fitted or top-dose-only effect, or another doubt; inactive = no such curve, though single readings can be large; an effect the other way counts as inactive or inconclusive. Potency is read from the fitted curve at half-maximal effect.

SMILES	AMA1 RON2 block	NS1 inh	Sm TGR inh	Pf growth 48h	Pf growth 96h
Cc1ccc(N(C)C(=O)CC(C)S(=O)(=O)c2ccc3c(c2)NC(=O)CO3)cc1 (stereo not given)	9%	-1%	-13%	19%	3.7µM*
CCOC(=O)c1ccc(OCC2c3cc(OC)c(OC)cc3CCN2C(=O)Cc2ccc(OC)c(OC)c2)cc1 (stereo not given)	·	·	-11%	·	·
CCc1ccc(NC(=O)CSc2nc3ccccc3c(=O)n2CCCC(=O)NCCCN2CCOCC2)cc1	-12%	·	-4%	7.4µM*	?
CCn1cnc2c1c(=O)n(CC(=O)NCc1ccccc1)c(=O)n2Cc1ccccc1	5%	·	1%	?	?
CCOc1ccc(N2C(=O)CC(Sc3nc(C)cc(C)n3)C2=O)cc1 (stereo not given)	-1%	-7%	-7%	10%	35%
COc1ccccc1NS(=O)(=O)c1cc([N+](=O)[O-])ccc1N/N=C/c1c(C)[nH]c2ccccc12	0%	9%	-15%	10µM*	·
Cc1ccc(-n2ncc3c(N4CCN(Cc5ccccc5)CC4)ncnc32)cc1Cl	·	·	-26%	·	·
CC(=O)c1c(C)oc2c1cc(NS(=O)(=O)c1ccc(C(=O)O)cc1)c1ccccc12	20%	13%	-27%	27%	?
COc1cc(C(=O)NCc2nnc(SCC(=O)Nc3cccc(C)c3)o2)cc(OC)c1OC	-27%	-2%	-2%	·	7.4µM*
CCOC(=O)c1c(C)[nH]c(C)c1S(=O)(=O)NCCc1cccs1	-8%	1%	-13%	6%	32%
O=c1cc(CO)oc(C(Nc2ccccn2)c2ccc(C(F)(F)F)cc2)c1O (stereo not given)	42%	-48%	40µM*	?	-12%
Cc1ccc(Nc2ncnc3c2nnn3Cc2ccccc2)cc1	12%	-3%	18%	67%	-46%
C(=N\Nc1ccc2nncn2n1)/c1ccccn1	74%	1%	20%	-75%	9.3µM*
Nc1ccc(Br)c2cccnc12	21%	-7%	50µM*	13%	27%
NC(=S)NC(=O)/C=C/c1ccccc1	-3%	·	-6%	33%	2.1µM*
CCN(Cc1ccccc1)C(=O)COC(=O)[C@@H]1CCCN1C(=O)c1cccs1	10%	·	·	·	·
O=C(Nc1ccccc1F)Nc1cc(Cl)ccc1-n1cncn1	-9%	6%	1%	0%	16%
N=c1c2ccccc2nnn1-c1cccc(C(F)(F)F)c1	-4%	-3%	-1%	13µM*	?
COc1ccc(C(c2nnnn2Cc2ccccc2)N2CCN(c3ccccc3)CC2)cc1 (stereo not given)	-14%	-2%	0%	?	13µM*
COc1ccc(C(=O)N=c2c(C#N)cc3c(=O)n4cccc(C)c4nc3n2Cc2ccco2)cc1	·	16%	?	·	?
COc1ccc(C(=O)N/C(=C\c2cn(C)c3ccccc23)C(=O)N2CCN(C)CC2)cc1	8%	-1%	4%	?	42%
COc1ccc(N2CCN(Cc3nc4c(c(=O)[nH]c(=O)n4C)n3Cc3ccccc3F)CC2)cc1	·	·	0%	·	·
CCc1cccc(CC)c1NC(=O)CSc1nnc(CCC(=O)O)c(=O)[nH]1	-6%	·	-16%	29%	141%
COc1ccc(Cl)c2sc(NC(=O)c3ccc(S(=O)(=O)N4CCOCC4)cc3)nc12	·	·	4%	·	·
O=C(COc1ccc(Cl)cc1)NCc1nnc2c3ccccc3c(-c3ccccc3)nn12	-9%	7%	-3%	-20%	13µM*
SMILES	AMA1 RON2 block	NS1 inh	Sm TGR inh	Pf growth 48h	Pf growth 96h
Cc1ccc(NC(=O)CNC(=O)Cn2c(C)cc3ccccc3c2=O)cc1F	·	·	4%	·	·
COc1ccc(Nc2cc(O)c3ncccc3c2)cc1	·	·	-35%	0.47µM*	0.41µM*
Cc1cc(C)c2cc(C#N)c(N3CCCN(S(=O)(=O)c4ccccc4)CC3)nc2c1	-3%	·	·	·	·
Cc1ccc(NC(=O)Cn2cccc2)c(Br)c1	3%	-11%	?	1%	·
O=C(NCc1cccnc1)c1sc2cc(Cl)ccc2c1Cl	-8%	-68%	6%	4%	104%
CCOc1cc(CNC(=O)C(NS(=O)(=O)c2cccs2)C(C)C)cc(OCC)c1OCC (stereo not given)	·	·	2%	·	·
Cc1cc2c(cc(C(=O)OC(C)C(=O)NCc3ccc(F)cc3)n2C)o1 (stereo not given)	0%	·	·	·	·
Cc1nc2sccn2c(=O)c1S(=O)(=O)NCC1CCN(Cc2ccc(Cl)cc2)CC1	-2%	·	·	·	·
CC1(C)CC(=O)C(C=Nc2ccc(O)c(N=CC3=C(O)CC(C)(C)CC3=O)c2)=C(O)C1	64%	·	8%	10µM*	?
O=C(Nc1cccc(Cl)c1)Nc1ccc2nccnc2c1	-10%	0%	-15%	-7%	?
CCCCC(c1nnnn1CS(=O)(=O)c1ccc(C)cc1)N1CCN(C)CC1 (stereo not given)	18%	4%	10µM*	?	-4%
COC(=O)c1cc(C(=O)NNC(=O)c2ccc3c(c2)OCO3)cc([N+](=O)[O-])c1	64%	·	-6%	5%	?
COc1ccc(C)cc1N(C(=O)c1snc(C(N)=O)c1N)C(C(=O)NC1CCCCC1)c1ccc(C)o1 (stereo not given)	-3%	28%	-9%	9.3µM*	?
